Assay results reported in PubChem BioAssay AID1159580 (chemical genetic matrix, 2015).
Where “and” joins values, the source holds several entries; their conditions need not be identical. Equal entries are not always repeated. Among all 5,500 compounds or so, about 2,000 (36%) were called active. Roughly 18% stayed inconclusive and do not appear here. Some of the results follow. Unmarked numbers belong to inactive results. Rule as the data show it: active = normalized growth mostly below about 0.91 (no sharp cut-off); inconclusive = no clear call, values can overlap the other calls; inactive = mostly above about 0.92.

Assay: chemical genetic growth profiling, strain panel (AID 1159580);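 also: tested at 20 µM; growth read once vehicle control cultures reached saturation at 30 °C; 1 = growth at the plate median or of vehicle wells; lower values mean less growth of the strain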
Settings: growth OD
[1] = S. cerevisiae deletion strains, locus YDR150W, strain NUM1, stronger effect = lower value
[2] = S. cerevisiae deletion strains, locus YGR078C, strain PAC10, stronger effect = lower value
[3] = S. cerevisiae deletion strains, locus YJR075W, strain HOC1, stronger effect = lower value
[4] = S. cerevisiae deletion strains, locus YMR263W, strain SAP30, stronger effect = lower value
[5] = S. cerevisiae deletion strains, locus YMR307W, strain GAS1, stronger effect = lower value
[6] = S. cerevisiae deletion strains, locus YNL153C, strain GIM3, stronger effect = lower value
[7] = S. cerevisiae deletion strains, locus YPL055C, strain LGE1, stronger effect = lower value
[8] = S. cerevisiae deletion strains, locus YAL013W, strain DEP1, stronger effect = lower value
[9] = S. cerevisiae deletion strains, locus YBR229C, strain ROT2, stronger effect = lower value
[10] = S. cerevisiae deletion strains, locus YCL061C, strain MRC1, stronger effect = lower value
[11] = S. cerevisiae deletion strains, locus YDL101C, strain DUN1, stronger effect = lower value
[12] = S. cerevisiae deletion strains, locus YEL061C, strain CIN8, stronger effect = lower value
[13] = S. cerevisiae deletion strains, locus YHR030C, strain SLT2, stronger effect = lower value
[14] = S. cerevisiae deletion strains, locus YHR087W, strain rtc3, stronger effect = lower value
[15] = S. cerevisiae deletion strains, locus YJR043C, strain POL32, stronger effect = lower value
[16] = S. cerevisiae deletion strains, locus YLR039C, strain RIC1, stronger effect = lower value
[17] = S. cerevisiae deletion strains, locus YLR058C, strain SHM2 (second series), stronger effect = lower value
[18] = S. cerevisiae deletion strains, locus YLR085C, strain ARP6, stronger effect = lower value
[19] = S. cerevisiae deletion strains, locus YLR262C, strain YPT6, stronger effect = lower value
[20] = S. cerevisiae deletion strains, locus YML094W, strain GIM5, stronger effect = lower value
[21] = S. cerevisiae deletion strains, locus YMR219W, strain ESC1, stronger effect = lower value
[22] = S. cerevisiae deletion strains, locus YNL298W, strain CLA4 (second series), stronger effect = lower value
[23] = S. cerevisiae deletion strains, locus YNL322C, strain KRE1, stronger effect = lower value
[24] = S. cerevisiae deletion strains, locus YNR030W, strain Alg12, stronger effect = lower value
[25] = S. cerevisiae deletion strains, locus YPL241C, strain CIN2, stronger effect = lower value
[26] = S. cerevisiae deletion strains, locus YPR135W, strain CTF4, stronger effect = lower value

COc1ccc(CCN(C)CCc2ccc(OC)c(OC)c2)cc1OC showed a normalized growth (S. cerevisiae deletion strains, locus YAL040C, strain CLN3, stronger effect = lower value) of 1.08, a normalized growth (S. cerevisiae deletion strains, locus YCL061C, strain MRC1 (second series), stronger effect = lower value) of 0.998 and a normalized growth [1] of 1.01. The normalized growth (S. cerevisiae deletion strains, locus YDR363W, strain ESC2, stronger effect = lower value) was 1.01, the normalized growth (S. cerevisiae deletion strains, locus YER002W, strain NOP16, stronger effect = lower value) was 1.01 and the normalized growth [2] was 0.992. The normalized growth [3] was 0.983, the normalized growth [4] was 0.999 and the normalized growth [5] was 0.998. It also gave a normalized growth [6] of 1.03, a normalized growth (S. cerevisiae deletion strains, locus YNL175C, strain NOP13, stronger effect = lower value) of 1.02 and a normalized growth (S. cerevisiae deletion strains, locus YNL197C, strain WHI3, stronger effect = lower value) of 1.01. It also gave a normalized growth (S. cerevisiae deletion strains, locus YNL224C, strain SQS1, stronger effect = lower value) of 1.01, a normalized growth (S. cerevisiae deletion strains, locus YOR083W, strain WHI5 (second series), stronger effect = lower value) of 1.02 and a normalized growth [7] of 0.985.
In the case of COc1cc(CC/C(C)=N/O)ccc1OCc1ccc(Cl)cc1Cl, the normalized growth [8] is reported as 0.908 (active), the normalized growth (S. cerevisiae deletion strains, locus YAR019C, strain CDC15, stronger effect = lower value) is reported as 0.977 and the normalized growth (S. cerevisiae deletion strains, locus YBL105C, strain PKC1, stronger effect = lower value) is reported as 0.972. The normalized growth (S. cerevisiae deletion strains, locus YBR135W, strain CKS1, stronger effect = lower value) was 0.978, the normalized growth (S. cerevisiae deletion strains, locus YBR136W, strain MEC1, stronger effect = lower value) was 0.977 and the normalized growth (S. cerevisiae deletion strains, locus YBR160W, strain CDC28, stronger effect = lower value) was 0.981. It also gave a normalized growth [9] of 0.934, a normalized growth [10] of 0.931 and a normalized growth (S. cerevisiae deletion strains, locus YDL017W, strain CDC7, stronger effect = lower value) of 0.979. For the same molecule, the normalized growth (S. cerevisiae deletion strains, locus YDL028C, strain MPS1, stronger effect = lower value) was 0.978, the normalized growth [11] was 0.992 and 0.922 and the normalized growth (S. cerevisiae deletion strains, locus YDL108W, strain KIN28, stronger effect = lower value) was 0.978. It also gave a normalized growth (S. cerevisiae deletion strains, locus YDL132W, strain cdc53, stronger effect = lower value) of 0.982, a normalized growth (S. cerevisiae deletion strains, locus YDL134C, strain PPH21, stronger effect = lower value) of 0.925 and a normalized growth (S. cerevisiae deletion strains, locus YDL214C, strain PRR2, stronger effect = lower value) of 0.944. For the same molecule, the normalized growth (S. cerevisiae deletion strains, locus YDR052C, strain DBF4, stronger effect = lower value) was 0.989, the normalized growth (S. cerevisiae deletion strains, locus YDR054C, strain cdc34, stronger effect = lower value) was 0.998 and the normalized growth [1] was 0.911. For the same molecule, the normalized growth (S. cerevisiae deletion strains, locus YDR226W, strain ADK1, stronger effect = lower value) was 1, the normalized growth (S. cerevisiae deletion strains, locus YDR477W, strain SNF1, stronger effect = lower value) was 0.952 and the normalized growth [12] was 0.929. It also gave a normalized growth (S. cerevisiae deletion strains, locus YER123W, strain YCK3, stronger effect = lower value) of 0.939, a normalized growth (S. cerevisiae deletion strains, locus YER133W, strain GLC7, stronger effect = lower value) of 0.937 and a normalized growth (S. cerevisiae deletion strains, locus YFL009W, strain cdc4, stronger effect = lower value) of 0.968. For the same molecule, the normalized growth (S. cerevisiae deletion strains, locus YFL029C, strain CAK1, stronger effect = lower value) was 0.98, the normalized growth (S. cerevisiae deletion strains, locus YFR003C, strain YPI1, stronger effect = lower value) was 0.976 and the normalized growth (S. cerevisiae deletion strains, locus YFR019W, strain FAB1, stronger effect = lower value) was 0.953. For the same molecule, the normalized growth (S. cerevisiae deletion strains, locus YFR028C, strain CDC14, stronger effect = lower value) was 0.984, the normalized growth (S. cerevisiae deletion strains, locus YGR040W, strain KSS1, stronger effect = lower value) was 0.948 and the normalized growth (S. cerevisiae deletion strains, locus YGR052W, strain FMP48, stronger effect = lower value) was 0.973. For the same molecule, the normalized growth [2] was 0.92 (active), the normalized growth (S. cerevisiae deletion strains, locus YGR092W, strain DBF2, stronger effect = lower value) was 0.952 and the normalized growth [13] was 0.242 (active) and 0.801 (active). It also gave a normalized growth (S. cerevisiae deletion strains, locus YHR079C, strain IRE1, stronger effect = lower value) of 0.885, a normalized growth (S. cerevisiae deletion strains, locus YHR082C, strain KSP1, stronger effect = lower value) of 1.02 and a normalized growth [14] of 0.935. It also gave a normalized growth (S. cerevisiae deletion strains, locus YHR205W, strain SCH9, stronger effect = lower value) of 0.939, a normalized growth (S. cerevisiae deletion strains, locus YIL147C, strain SLN1, stronger effect = lower value) of 0.982 and a normalized growth (S. cerevisiae deletion strains, locus YJL095W, strain BCK1, stronger effect = lower value) of 0.938. The normalized growth (S. cerevisiae deletion strains, locus YJL128C, strain PBS2, stronger effect = lower value) was 0.932, the normalized growth (S. cerevisiae deletion strains, locus YJL157C, strain FAR1, stronger effect = lower value) was 0.918 and the normalized growth (S. cerevisiae deletion strains, locus YJR016C, strain ILV3, stronger effect = lower value) was 0.978. The normalized growth [15] was 0.91 (active), the normalized growth (S. cerevisiae deletion strains, locus YJR066W, strain TOR1 (second series), stronger effect = lower value) was 0.913 and the normalized growth (S. cerevisiae deletion strains, locus YJR066W, strain TOR1, stronger effect = lower value) was 1.01. The normalized growth [3] was 0.879 (active), the normalized growth (S. cerevisiae deletion strains, locus YKL048C, strain ELM1, stronger effect = lower value) was 0.986 and the normalized growth (S. cerevisiae deletion strains, locus YKL067W, strain YNK1, stronger effect = lower value) was 0.942. For the same molecule, the normalized growth (S. cerevisiae deletion strains, locus YKL101W, strain HSL1, stronger effect = lower value) was 0.949, the normalized growth (S. cerevisiae deletion strains, locus YKL190W, strain CNB1, stronger effect = lower value) was 0.762 (active) and the normalized growth (S. cerevisiae deletion strains, locus YKL193C, strain SDS22, stronger effect = lower value) was 0.979. The normalized growth (S. cerevisiae deletion strains, locus YKL203C, strain TOR2, stronger effect = lower value) was 0.972, the normalized growth [16] was 0.694 (active) and the normalized growth [17] was 0.976. The normalized growth [18] was 0.307 (active), the normalized growth (S. cerevisiae deletion strains, locus YLR113W, strain HOG1, stronger effect = lower value) was 0.881 and the normalized growth (S. cerevisiae deletion strains, locus YLR133W, strain CKI1, stronger effect = lower value) was 0.944. The normalized growth [19] was 0.803 (active), the normalized growth (S. cerevisiae deletion strains, locus YLR403W, strain SFP1, stronger effect = lower value) was 0.942 and the normalized growth (S. cerevisiae deletion strains, locus YML070W, strain DAK1, stronger effect = lower value) was 0.936. The normalized growth [20] was 0.865 (active), the normalized growth (S. cerevisiae deletion strains, locus YMR001C, strain CDC5, stronger effect = lower value) was 0.971 and the normalized growth (S. cerevisiae deletion strains, locus YMR205C, strain PFK2 (second series), stronger effect = lower value) was 0.965. The normalized growth [21] was 0.998, the normalized growth [4] was 0.912 and the normalized growth (S. cerevisiae deletion strains, locus YMR277W, strain FCP1, stronger effect = lower value) was 0.979. The normalized growth (S. cerevisiae deletion strains, locus YNL006W, strain LST8, stronger effect = lower value) was 0.974, the normalized growth (S. cerevisiae deletion strains, locus YNL020C, strain ARK1, stronger effect = lower value) was 0.935 and the normalized growth [6] was 0.94. For the same molecule, the normalized growth (S. cerevisiae deletion strains, locus YNL161W, strain CBK1, stronger effect = lower value) was 0.976, the normalized growth (S. cerevisiae deletion strains, locus YNL183C, strain NPR1, stronger effect = lower value) was 0.978 and the normalized growth (S. cerevisiae deletion strains, locus YNL207W, strain RIO2, stronger effect = lower value) was 0.979. The normalized growth (S. cerevisiae deletion strains, locus YNL222W, strain SSU72, stronger effect = lower value) was 0.98, the normalized growth [22] was 0.784 (active) and the normalized growth (S. cerevisiae deletion strains, locus YNL307C, strain MCK1 (second series), stronger effect = lower value) was 0.932. The normalized growth [23] was 0.98, the normalized growth [24] was 0.803 (active) and the normalized growth (S. cerevisiae deletion strains, locus YOL006C, strain TOP1, stronger effect = lower value) was 0.579 (active). For the same molecule, the normalized growth (S. cerevisiae deletion strains, locus YOL078W, strain AVO1, stronger effect = lower value) was 0.983, the normalized growth (S. cerevisiae deletion strains, locus YOL136C, strain PFK27, stronger effect = lower value) was 0.921 and the normalized growth (S. cerevisiae deletion strains, locus YOR061W, strain CKA2, stronger effect = lower value) was 0.966. It also gave a normalized growth (S. cerevisiae deletion strains, locus YOR119C, strain RIO1, stronger effect = lower value) of 1.02, a normalized growth (S. cerevisiae deletion strains, locus YOR231W, strain MKK1, stronger effect = lower value) of 0.929 and a normalized growth (S. cerevisiae deletion strains, locus YOR329C, strain SCD5, stronger effect = lower value) of 0.976. The normalized growth (S. cerevisiae deletion strains, locus YPL031C, strain PHO85, stronger effect = lower value) was 0.94, the normalized growth [7] was 0.727 (active) and the normalized growth (S. cerevisiae deletion strains, locus YPL153C, strain RAD53, stronger effect = lower value) was 0.95. For the same molecule, the normalized growth (S. cerevisiae deletion strains, locus YPL209C, strain IPL1, stronger effect = lower value) was 0.976, the normalized growth [25] was 0.822 (active) and the normalized growth (S. cerevisiae deletion strains, locus YPL256C, strain CLN2, stronger effect = lower value) was 0.863 (active). The normalized growth (S. cerevisiae deletion strains, locus YPR025C, strain CCL1, stronger effect = lower value) was 0.979, the normalized growth (S. cerevisiae deletion strains, locus YPR106W, strain ISR1, stronger effect = lower value) was 0.976 and the normalized growth (S. cerevisiae deletion strains, locus YPR111W, strain DBF20, stronger effect = lower value) was 0.993. For the same molecule, the normalized growth [26] was 0.388 (active), the normalized growth (S. cerevisiae deletion strains, strain NNK1, stronger effect = lower value) was 0.976 and the normalized growth (S. cerevisiae deletion strains, strain TSCII, stronger effect = lower value) was 0.973.
COc1ccc(CCNC(=S)NCCc2ccc(OC)c(OC)c2)cc1OC showed a normalized growth [8] of 0.998, a normalized growth [9] of 0.988 and a normalized growth [10] of 0.993. It also gave a normalized growth [11] of 0.989, a normalized growth [1] of 0.985 and a normalized growth [12] of 0.987. The normalized growth [2] was 0.981, the normalized growth [13] was 1 and the normalized growth [14] was 0.979. For the same molecule, the normalized growth (S. cerevisiae deletion strains, locus YJL187C, strain SWE1, stronger effect = lower value) was 0.994, the normalized growth [15] was 0.993 and the normalized growth [3] was 1.04. It also gave a normalized growth [16] of 1.04, a normalized growth [17] of 1 and a normalized growth [18] of 1.02. The normalized growth [19] was 1.02, the normalized growth [20] was 0.981 and the normalized growth [21] was 1. For the same molecule, the normalized growth [4] was 1.06, the normalized growth [5] was 1.06 and the normalized growth (S. cerevisiae deletion strains, locus YNL128W, strain TEP1, stronger effect = lower value) was 1.02. For the same molecule, the normalized growth [6] was 0.992, the normalized growth [22] was 1.01 and the normalized growth [23] was 0.992. It also gave a normalized growth [24] of 1, a normalized growth [7] of 0.982 and a normalized growth [25] of 1.08. The normalized growth [26] was 1.05 and the normalized growth (S. cerevisiae strains, strain wild type, stronger effect = lower value) was 1.01.
